ERG-DNA inh = inhibitors of human ERG Ets domain-DNA interaction; fluorescence polarization, His-ERG Ets domain / labelled DNA; Potency, µM (top dose mostly 76.9 µM), without a hit: at the highest dose FP activity, negative = inhibition, most hits filed as inhibitors; 370,000 compounds, 0.028% hits; active = well fitted inhibition curve with a large enough effect in the polarisation, with a control signal flat; inconclusive = small, poorly fitted or top-dose-only effect, or effect the other way, or a change in a side signal; inactive = no such curve, though single readings can be large or run the other way; the % refers to the polarisation;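 note: polarization taken with two DNA probes labelled with fluorescein and Texas red; % of control where 0% means no effect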
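His-tagged ERG Ets domain (1 uM in the protein solution; 300mM KCl, 50mM Tris-HCl, 1mM EDTA, 1mM DTT, pH 7.5) received compound, then a probe mix of 5 nM fluorescein-DNA and 100nM Texas-615-DNA. Fluorescence polarization was read for both dyes.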
TR SRC2 fluor cs = counter-screen for TRb-SRC2 inhibitors: fluorescence interference; TRb/SRC2 Texas Red total fluorescence interference; Potency, µM (highest dose often 106 µM), for inactives: at the top dose fluorescence change, negative = quenching; 280,000 compounds, 0.29% hits; active = well fitted curve in either direction with a large enough effect; inconclusive = small, poorly fitted or top-dose-only effect; note: % is set by controls: 0 for no effect and ±100 for the full control effect
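Human TRβ ligand-binding domain (0.6 uM) and Texas Red SRC2 peptide (20 nM) in Tris buffer with 1 uM T3 and 5% DMSO were incubated with pinned compound for 5 hr at ambient temperature. Total fluorescence was computed as S + 2P (555/632 nm).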
RECQ1 inh = RECQ1 (human) helicase inhibition; RECQ1 DNA unwinding, red fluorescence kinetic read; 240,000 compounds, 0.54% hits; Potency, µM (titrated, usually from 57.3 µM), for inactives: at the highest dose activity, negative = inhibition, most hits filed as inhibitors; P46063;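 note: plate controls were vehicle for no effect and no enzyme for full effect; nearly all actives have a fitted effect of over 30% in size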
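RECQ1T1 50 nM; forked duplex (20 bp + 30-nt ss tails) 200 nM, ATP 2 mM final; pH 8.0, 2 mM MgCl2, 2.5 ug/ml poly(dI-dC); 15 min compound preincubation; discontinuous kinetic read over 2 h at RT.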
BLM helicase inh = inhibitors of human Bloom syndrome helicase BLM. Potency, µM (series often up to 56.1 µM), for inactives: at the top dose activity change, negative = inhibition, actives largely listed as inhibitors. recombinant BLM DNA unwinding, fluorescence dequenching. 350,000 compounds, 0.2% hits. AID 2528;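 note: plate controls were vehicle for no effect and no enzyme for full effect; nearly all actives have a fitted effect of over 35% in size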
TRb-SRC2 inh = disrupts binding of human TR beta to SRC2. P10828. TRbeta-SRC2 peptide binding, fluorescence polarization; receptor liganded with 1 µM T3. Potency, µM (titrated, usually from 106 µM), for inactives: top-dose activity change, negative = inhibition, usual class: inhibitors. 280,000 compounds, 0.065% hits. AID 1469;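 note: plate controls were bound peptide for no effect and peptide without receptor for full effect; nearly all actives have a fitted effect of over 50% in size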
Target sequence (P10828 whole entry, looked up): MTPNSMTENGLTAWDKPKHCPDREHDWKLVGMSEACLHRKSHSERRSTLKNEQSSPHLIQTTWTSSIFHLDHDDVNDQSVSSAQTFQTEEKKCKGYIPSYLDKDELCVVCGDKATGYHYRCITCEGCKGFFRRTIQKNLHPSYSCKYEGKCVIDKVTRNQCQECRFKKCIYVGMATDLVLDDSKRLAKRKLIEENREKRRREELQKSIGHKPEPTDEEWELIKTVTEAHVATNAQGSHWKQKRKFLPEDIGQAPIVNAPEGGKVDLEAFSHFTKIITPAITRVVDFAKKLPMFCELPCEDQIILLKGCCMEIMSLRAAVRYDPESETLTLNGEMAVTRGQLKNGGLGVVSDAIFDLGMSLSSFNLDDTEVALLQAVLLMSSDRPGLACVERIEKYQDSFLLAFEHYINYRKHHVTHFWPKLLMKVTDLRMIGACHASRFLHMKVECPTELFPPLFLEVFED
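Decrease in fluorescence polarization of 20 nM Texas Red SRC2 coactivator peptide flagged inhibition of its binding to 0.6 uM TRb LBD; 1 uM T3 included, incubation 5 hr, ex 555/em 632 nm.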
RGS12 GoLoco inh = blocks human Gai1 binding to RGS12 GoLoco peptide, red readout | P63096 | Gai1:RGS12 GoLoco peptide FP, rhodamine, 10 min | Potency, µM (titrated, usually from 61.6 µM), without a hit: top-dose activity, negative = inhibition, actives largely listed as inhibitors | 230,000 compounds, 0.44% hits; active = well fitted inhibition curve with a large enough effect, not every such curve was filed as active; inactive = no such curve, though single readings can be large or run the other way; note: % is set by controls: 0 for no effect and ±100 for the full control effect; nearly all actives have a fitted effect of over 30% in size
* marks the source's active call; other numbers are inactive results; i = inactive; ? = inconclusive; . = not tested or not shown; ! = not confirmed by another sample; [ ] = remark or other dose. Rows were chosen to be rich in hits. Some 0.71% of all compounds tested hit in one or more screens of this group. Unless noted, calls come from the whole dose curve; as a rule, active = well fitted curve in the direction sought with a large enough effect; inconclusive = small, poorly fitted or top-dose-only effect, or another doubt; inactive = no such curve, though single readings can be large; an effect the other way counts as inactive or inconclusive. Potency is the fitted concentration of half-maximal effect.

SMILES	ERG-DNA inh	TR SRC2 fluor cs	RECQ1 inh	BLM helicase inh	TRb-SRC2 inh	RGS12 GoLoco inh
COc1ccc(NC(=O)COC(=O)/C=C/C(=O)OCC(=O)Nc2ccc(OC)c(Cl)c2)cc1Cl	-5%	-1%	-7%	0%	-6%	8.9µM*
Cn1c(SCC(=O)Nc2nccs2)nnc1-c1ccc(S(=O)(=O)N2CCCC2)cc1	2%	3%	i	-1%	4%	3%
COc1ccccc1C1=Nn2c(nnc2-c2cccc(OC)c2OC)SC1	.	0%	7%	2%	-5%	.
Cc1cccc(N2CCN(C(=O)C3CCN(c4ncnc5c4nc4n5CCCCC4)CC3)CC2C)c1 (configuration not stated)	5%	20µM*[quencher]	.	-7%	-6%	.
Cc1ccc2nc(CSc3nnc(NC(=O)COc4ccccc4F)s3)cc(=O)n2c1	1%	-3%	.	0%	1%	.
CCOc1ccccc1CN(CCc1ccc2c(c1)OCO2)Cc1cccc(OC)c1OC	-4%	-2%	.	1%	3%	.
COc1cc2ccccc2cc1C(=O)Nc1ccc2oc(-c3cccc(C)c3)nc2c1	6%	3.2µM*[quencher]	.	-14%	?	.
CC1CCN(CC(O)COC2CC(C)CC(C)(C)C2)CC1 (configuration not stated)	13%	.	.	.	.	.
C#C[C@]1(OC(C)=O)CCC2C3CCC4=CC(=O)CCC4C3CC[C@]21C (some centres not stated)	.	-1%	i	3%	3%	0%
Oc1ccc(C(c2ccc(O)cc2)C(Cl)(Cl)Cl)cc1	.	-1%[201 µM]	.	.	2%[201 µM]	.
COc1ccc([C@@H]2CC(=O)c3c(O)cc(O[C@@H]4O[C@H](CO[C@@H]5O[C@@H](C)[C@H](O)[C@@H](O)[C@H]5O)[C@@H](O)[C@H](O)[C@H]4O)cc3O2)cc1	.	-1%	-7%	0%	-3%	.
Cc1ccc(Nc2c(-c3c[nH]c4ccccc34)nc3ccccn23)cc1	-5%	-2%	.	0%	-5%	.
O=S(=O)(Nc1ccc(-c2ccc(N3CCCCCC3)nn2)cc1)c1cccc(C(F)(F)F)c1	5%	3162µM*[quencher]	.	-10%	-10%	.
C/C=C\C=C/C(=O)Nc1cccc(C2=NOC3(C2)C[C@@H](C(N)=O)N(C(=O)/C=C/C=C\C)C3)c1 (some centres not stated)	0%	-2%	22µM*	10µM*	5%	-11%
N#Cc1ccc2c(c1)C[C@]1(c3ccsc3)Oc3c(c(=O)oc4ccccc34)C2O1	.	.	.	-16%[12.4 µM]	.	.
Cl[Si](Cl)(Cl)c1ccccc1	.	-7%[201 µM]	.	.	-3%[201 µM]	.
C=C[C@@H]1CN2CC[C@@H]1C[C@@H]2[C@H](O)c1ccnc2ccc(OC)cc12	.	.	i	.	-5%	10%
COc1ccc(-c2nc3c(c4c2C[C@H](c2ccccc2)OC4)CN(C(=O)NCc2ccco2)CC3)c(C)c1	.	-3%[11.2 µM]	i[11.5 µM]	-2%[12.4 µM]	-1%[11.2 µM]	1%[14.2 µM]
Cc1ccc(OCCn2cc(/C=N/NC(=O)c3ccncc3)c3ccccc32)cc1	?	-3%	25µM*	-2%	7%	2%
CCOc1ccccc1NC(=O)Cc1coc2ccc(C)cc12	7%	-7%	-12%	-12%	-2%	-6%
CCN(c1ccccc1)S(=O)(=O)c1ccc(NC(=O)c2nc(S(C)(=O)=O)ncc2Cl)cc1	-1%	1.8µM*[quencher]	.	-5%	-9%	.
CC(C)OCC1CO1 (configuration not stated)	-1%	-1%	-6%	.	-4%	25µM*
Cc1ccccc1CCNC(=O)c1cc2cc(S(=O)(=O)N3CCCCC3)ccc2n1C	1%	-2%	.	-5%	6%	.
CCOC(=O)c1nc2sc3c(c2c(=O)[nH]1)CCCC3	-4%	6%	-6%	0%	-2%	8%
Cc1cc2ccccc2n1CCNC(=O)c1cccs1	32µM*	7%	-12%	0%	2%	-6%
SMILES	ERG-DNA inh	TR SRC2 fluor cs	RECQ1 inh	BLM helicase inh	TRb-SRC2 inh	RGS12 GoLoco inh
Cc1cc(C)c(S(=O)(=O)/N=C2/C=C(Sc3ncn[nH]3)C(=O)c3ccccc32)cc1C	-7%	-3%	11%	10µM*	-4%	-49%
CCN(CCN(C)C)C(=O)c1ccc2c(c1NCCO)C(=O)c1ccccc1C2=O	-9%	5%	2%	18µM*	2%	118%
CSc1ccc(CCNC(=O)c2ccc(-n3c(C)cc4c3CCC(C)C4)cc2)cc1 (configuration not stated)	1%	22µM*[quencher]	.	-4%	-11%	.
Cc1ccc(-n2cccc2/C=C2/C(=N)N3C(=NC2=O)SN=C3S(C)(=O)=O)cc1Cl	32%	?	-10%	28µM*	19%	83%
COc1cc(-c2ccc(N=Nc3ccc4c(S(=O)(=O)O)cc(S(=O)(=O)O)c(N)c4c3O)c(OC)c2)ccc1N=Nc1ccc2c(S(=O)(=O)O)cc(S(=O)(=O)O)c(N)c2c1O	.	16µM*[fluorescent]	4.5µM*	?	25µM*	30%
O=C1c2c(O)cc(O)cc2O[C@H](c2ccc(O)c(O)c2)[C@@H]1O	.	-6%	18µM*	-8%	1%	-7%
Nc1c(C(=O)Nc2ccc(Cl)c(C(F)(F)F)c2)sc2nc(-c3ccncc3)ccc12	2%	-13%	.	-6%	0%	.
C=C(C)C(=O)Nc1cccc(C2=NOC3(C2)C[C@H](C(N)=O)N(C(=O)COc2ccc(Cl)cc2)C3)c1 (some centres not stated)	-7%	-1%	18µM*	-15%	8%	12%
CC1(C)OC(C(O)(c2cccc3c2oc2ccccc23)c2cccc3c2oc2ccccc23)C(C(O)(c2cccc3c2oc2ccccc23)c2cccc3c2oc2ccccc23)O1 (configuration not stated)	.	-14%[11.2 µM]	i[11.5 µM]	5%[12.4 µM]	3%[11.2 µM]	.
Cc1cc(C)c2c(CC(=O)NCCc3ccccc3)coc2c1	-4%	-1%	-4%	-5%	-9%	5%
CCO[C@H]1OC(C(=O)N2CCN(Cc3ccc4c(c3)OCO4)CC2)=C[C@@H](c2csc3ccccc23)[C@@H]1CCCO	-1%	1%	-17%	-10%	-3%	3%
CNc1ncnc2c1ncn2[C@@H]1O[C@H](COP(=O)(O)O)[C@@H](O)[C@H]1O	.	0%	2%	.	-3%	3%
Cc1ccc(CNc2ncnc3onc(-c4ccc(F)cc4)c23)cc1	4%	0.089µM*[quencher]	.	-5%	-19%	.
COc1cccc(CNC(=O)C2CCN(c3ncnc4c3nc3n4CCCCC3)CC2)c1	-6%	20µM*[quencher]	.	-6%	-10%	.
COc1ccc2[nH]c3c(=O)n(Cc4ccc(C(=O)NCC5CCCO5)cc4)c(=S)[nH]c3c2c1 (configuration not stated)	1%	-2%	20µM*	-20%	3%	4%
CCCCCCCCCCCCCCCCN	.	0%	.	-1%	-2%	.
CC[C@H](C)[C@H](NC(=O)[C@H](Cc1ccc(O)cc1)NC(=O)[C@@H](NC(=O)[C@H](CCCN=C(N)N)NC(=O)[C@@H](N)CC(=O)O)C(C)C)C(=O)N[C@@H](Cc1cnc[nH]1)C(=O)N1CCC[C@H]1C(=O)N[C@@H](Cc1ccccc1)C(=O)N[C@@H](Cc1cnc[nH]1)C(=O)N[C@@H](CC(C)C)C(=O)O	.	?	-20%	3%	-5%	.
Cc1cccc(-n2c(O)c(C=Nc3ccccc3O)c3ccccc3c2=O)n1	1%	-15%	-28%	16µM*	5%	11%
O=S(=O)(/N=C/c1c(O)ccc2ccccc12)c1cccs1	.	?	i	-7%	28µM*	-7%
